High-throughput results (PubChem)
PostGolgi ctrl – growth inhibition of yeast control strain, primary screen, counter-screen for post-Golgi transport modulator project. efflux-deficient yeast background strain, growth absorbance A615, 16 h. inhibition, % at 10 µM. hit rate 5% among 98,000. AID 738, 2007
CYP2C19 inh – blockers of cytochrome P450 2C19 activity – biochemical, luminescence, ADME assay, primary screen. P33261. CYP2C19 Supersomes, luciferin-H EGE luminescence, 30 min. inhibition, % at 5 µM. hit rate 21% among 96,000. AID 778, 2007;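 active = CYP2C19 inhibition above a set limit at 5 µM in the primary screen, cut at about 50% in these data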
Target sequence (P33261 whole entry, looked up): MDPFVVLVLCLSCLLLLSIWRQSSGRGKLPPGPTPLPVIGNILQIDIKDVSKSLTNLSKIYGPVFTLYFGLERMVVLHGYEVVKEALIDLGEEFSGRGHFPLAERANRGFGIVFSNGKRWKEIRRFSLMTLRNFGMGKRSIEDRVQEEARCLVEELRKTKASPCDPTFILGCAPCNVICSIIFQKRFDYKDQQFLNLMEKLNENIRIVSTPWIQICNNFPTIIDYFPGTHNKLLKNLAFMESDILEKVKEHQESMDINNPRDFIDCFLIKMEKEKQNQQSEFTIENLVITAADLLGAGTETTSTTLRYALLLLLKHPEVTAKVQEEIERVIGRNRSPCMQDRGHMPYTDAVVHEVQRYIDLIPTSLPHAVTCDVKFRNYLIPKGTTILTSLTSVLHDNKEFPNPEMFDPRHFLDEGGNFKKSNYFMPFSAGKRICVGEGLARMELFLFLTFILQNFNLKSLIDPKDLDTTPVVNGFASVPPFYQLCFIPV
PostGolgi yeast – phenotypic screen on post-Golgi transport, primary screen; AID 739, 2007; inhibition, % at 10 µM; post-Golgi transport phenotypic cell assay; hit rate 0.9% among 98,000;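 also: yeast cells grown in 1536-well plates; yeast grown about 18 h at 30C before absorbance read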
CYP2C19 activ – human CYP2C19 activators, primary screen, biochemical, luminescence | Cytochrome P450 2C19 (Homo sapiens), P33261 | activation factor at 5 µM | 96,000 tested, under 10 active | recombinant CYP2C19, luciferin-H EGE luminescence; active compounds read high; 0 = fully inhibited enzyme, 1 = untreated enzyme;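 active = activation factor of at least 2 at 5 µM in the primary screen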
CYP2C9 inh – blockers of cytochrome P450 2C9 activity – biochemical, luminescence, ADME assay, primary screen; CYP2C9 Supersomes, luciferin-H conversion; hit rate 20% among 96,000; P11712; inhibition, % at 5 µM;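 active = blocking of liver enzyme CYP2C9 beyond about 50% at 5 µM, limit read from the data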
CYP2C9 activ – human CYP2C9 activators, primary screen, biochemical, luminescence; Cytochrome P450 2C9 (Homo sapiens), P11712; recombinant CYP2C9, luciferin-H conversion; active compounds read high; factor 1 = untreated enzyme, 0 = blocked; activation factor at 5 µM; hit rate 1.4% among 96,000;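 active = activation factor of 2 or more for CYP2C9 at a 5 µM dose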
Hits are given with their value; . = inactive; / = no result shown. The list is not random: actives were taken first. Their share in the collection is about 32%. Rule as the data show it, unless noted: active = inhibition above about 30%; inactive = the rest.

SMILES	PostGolgi ctrl	CYP2C19 inh	PostGolgi yeast	CYP2C19 activ	CYP2C9 inh	CYP2C9 activ
COC(=O)C1=C(C)Nc2nnnn2C1c1ccco1 (stereo not given)	.	.	.	.	.	.
Cc1ccc(C(=O)OCC(=O)Nc2ccccc2C(F)(F)F)cc1S(=O)(=O)N1CCOCC1	.	.	.	.	.	.
CN1CC(c2ccc(C#N)cc2)C2(COc3ccccc3C2=O)C12C(=O)Nc1ccccc12 (stereo not given)	31.0	.	.	.	.	.
CCn1c2ccccc2c2nnc(SCC(=O)NCCOC)nc21	.	55	.	.	.	.
COC(=O)CCN(C(=O)c1ccc2c(c1)OCO2)c1ccccn1	.	94	.	.	.	.
c1ccc(-c2nn3c(Cn4cnc5ccccc54)nnc3s2)cc1	.	78.8	.	.	.	.
COc1ccc(Cl)cc1N(CC(=O)Nc1ccccc1SC)S(C)(=O)=O	.	92	.	.	86	.
COc1ccc(NC(=O)c2ccccc2O)c(OC)c1	.	60	.	.	53	.
N#CC(C(=O)OC1CCCCC1)c1nc2ccccc2nc1N1CCCCC1 (stereo not given)	.	.	.	.	.	.
CCOc1ccc(NC(=O)C2CC(=O)N(C(C)C)C2)cc1 (stereo not given)	.	.	.	.	.	.
O=c1c2ccccc2sn1-c1ccccc1	.	.	.	.	74.8	.
CCOc1ccccc1Oc1c(C)oc2c(CN3CCN(C)CC3)c(O)ccc2c1=O	.	.	.	.	.	.
O=C(NCc1ccc2c(c1)OCO2)C1CCCN(S(=O)(=O)c2cccc3nonc23)C1 (stereo not given)	.	.	.	.	63.8	.
O=C(CSC1=NCCS1)Nc1nc2c(s1)CCCC2	.	.	.	.	.	.
O=C(Nc1cccc(Oc2ccc3c(c2)C(=O)NC3=O)c1)c1ccco1	.	.	.	.	.	.
Cn1c(-c2ccc(F)cc2)cnc1SCC(=O)Nc1ccccc1N1CCOCC1	.	68.3	.	.	.	.
COC(=O)c1cc(CSc2nnc(-c3ccccc3)c(-c3ccccc3)n2)oc1C	.	.	.	.	53	.
CC(=O)c1cc(-c2ccccc2)n(CC(=O)N2CCC(N3CCCCC3)CC2)c1C	.	.	.	.	.	.
CCCCNc1cc(C)nc(N2CCOCC2)n1	.	.	.	.	.	.
Cc1ccc([C@@H]2C3COCC=C3C(C#N)=C(N)C2(C#N)C#N)o1 (stereo not given in full)	.	68.7	.	.	.	.
CCc1ccc(NC(=O)C2CC(=O)N(C(C)C)C2)cc1 (stereo not given)	.	.	.	.	.	.
CC(C)C(=O)Nc1cccc(NC(=S)NC(=O)c2ccccc2Cl)c1	.	.	.	.	.	.
CS(=O)(=O)N1CCc2cc(C(=O)OCC(=O)c3ccccc3)ccc21	.	.	.	.	.	.
COc1ccc(NC(=O)CN2CCN(CC(=O)Nc3ccccc3F)CC2)c(OC)c1	.	97.5	.	.	70.9	.
COc1cc(NC(=O)CSc2nc(C)cs2)cc(OC)c1	.	96	.	.	52	.
SMILES	PostGolgi ctrl	CYP2C19 inh	PostGolgi yeast	CYP2C19 activ	CYP2C9 inh	CYP2C9 activ
COc1c[nH]n(C2CCCCC2)c(=O)c1=O	.	.	.	.	.	.
Cn1c(=O)[nH]c(=O)c2c1nc(N1CCNCC1)n2Cc1cccc2ccccc12	.	.	.	.	.	.
COc1ccc(S(=O)(=O)NCc2ccccc2)cc1	.	97	.	.	.	.
CCOCC(O)CS(=O)(=O)c1ccccn1 (stereo not given)	35	.	.	.	.	.
Cc1ccccc1Cc1c(C)nc2ncnn2c1C	.	.	.	.	.	.
COc1ccccc1N1CCN(C(=O)Cn2c(=O)[nH]c3ccsc3c2=O)CC1	.	.	.	.	.	.
CC1CCCCN1C(=O)c1cnn2c(C(F)(F)F)cc(-c3ccco3)nc12 (stereo not given)	.	.	.	.	.	.
O=C1Nc2ccccc2/C1=C/C(=O)c1cccs1	.	.	.	.	.	2.5
CC1CCN(Cc2ccc(NC(=O)CC3Oc4ccccc4NC3=O)cc2)CC1 (stereo not given)	.	.	.	.	.	.
O=C(CN1CCC(n2nnc3cc(F)ccc32)CC1)N1CCc2ccccc2C1	.	52	.	.	.	.
CC(=O)N(/N=C1\Sc2ccccc2C1=O)c1ccccc1C	33	.	.	.	.	.
COc1cccc(-c2cc(C(=O)Nc3cc(OC)c(OC)c(OC)c3)no2)c1	.	81	.	.	.	.
Nc1nc(SCC(=O)NCCC(c2ccccc2)c2ccccc2)n[nH]1	.	96	.	.	71	.
O=C(c1ccc(F)cc1)C1CCN(C(=O)NCc2ccccc2)CC1	.	.	.	.	.	.
O=C(CCS(=O)(=O)c1cccs1)N1CCCC1	.	.	.	.	.	.
CCN1C(=O)c2cccc3c(S(=O)(=O)NCc4ccco4)ccc1c23	.	/	.	/	/	/
CCn1c(SCC(=O)NNC(=O)Cc2ccccc2)nnc1-c1ccccc1	.	.	.	.	.	.
Cc1cc(C)c2c(-n3cccc3)c(C(=O)NNS(=O)(=O)c3ccc(Br)cc3)sc2n1	.	/	.	/	/	/
COc1ccc(OC)c(C(=O)c2ccc(C(=O)c3cc(OC)ccc3OC)cc2)c1	.	.	.	.	.	.
Cc1cccc(N=C2NN=C(c3ccc4c(c3)OCCO4)CS2)c1	.	.	.	.	.	.
CCOC(=O)C1CCCN(C/C(O)=C(\C#N)c2nc(-c3ccccc3)cs2)C1 (stereo not given)	.	.	.	.	.	.
Cc1cc(NC(=O)c2cccs2)n(-c2ccccc2)n1	.	70	.	.	.	.
CC(C)Oc1ccc(NC(=O)c2ccncc2)cc1	.	87	.	.	90	.
CC1(C(=O)O)CCC(C(=O)Nc2ccc(S(N)(=O)=O)cc2)C1(C)C (stereo not given)	.	.	.	.	.	.
COc1ccccc1CNC(=O)CCCN1C(=O)COc2ccc(C)cc21	.	62	.	.	.	.
SMILES	PostGolgi ctrl	CYP2C19 inh	PostGolgi yeast	CYP2C19 activ	CYP2C9 inh	CYP2C9 activ
CC(=O)c1ccc(N2CCN(C(=O)c3cc4c(-c5ccccc5F)nn(C)c4s3)CC2)cc1	.	.	.	.	.	.
O=c1[nH]c2ccc(S(=O)(=O)NCc3ccccn3)cc2s1	.	.	.	.	.	.
CCOC(=O)c1c(CN2CCN(c3ccccc3)CC2)oc2ccc(O)cc12	32	.	.	.	.	.
O=C(Nc1ccc2c(c1)OCCO2)C1CCCN(S(=O)(=O)c2cnc[nH]2)C1 (stereo not given)	.	.	.	.	62	.
O=C(OCC(=O)N1CCN(c2ccccc2)CC1)c1ccc2ncsc2c1	.	73	.	.	.	.
O=C(O)C1CC(c2ccc(F)cc2)=NO1 (stereo not given)	.	.	.	.	.	.
